Measured values published in ChEMBL document CHEMBL1961873, “Compounds: GSK PKIS; Assays: Nanosyn kinase panel” (2012).

Key:
[1] = target: Mitogen-activated protein kinase 3 (Homo sapiens) (UniProt P27361); settings: at 1 µM;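 also: values are mean percent inhibition of MAPK3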
[2] = target: SRSF protein kinase 3 (Homo sapiens) (UniProt Q9UPE1); settings: at 0.1 µM
[3] = target: SRSF protein kinase 3 (Homo sapiens) (UniProt Q9UPE1); settings: at 1 µM
[4] = target: Mitogen-activated protein kinase 14 (Homo sapiens) (UniProt Q16539); settings: at 0.1 µM
Mitogen-activated protein kinase 14 (Homo sapiens), sequence (Q16539 whole entry): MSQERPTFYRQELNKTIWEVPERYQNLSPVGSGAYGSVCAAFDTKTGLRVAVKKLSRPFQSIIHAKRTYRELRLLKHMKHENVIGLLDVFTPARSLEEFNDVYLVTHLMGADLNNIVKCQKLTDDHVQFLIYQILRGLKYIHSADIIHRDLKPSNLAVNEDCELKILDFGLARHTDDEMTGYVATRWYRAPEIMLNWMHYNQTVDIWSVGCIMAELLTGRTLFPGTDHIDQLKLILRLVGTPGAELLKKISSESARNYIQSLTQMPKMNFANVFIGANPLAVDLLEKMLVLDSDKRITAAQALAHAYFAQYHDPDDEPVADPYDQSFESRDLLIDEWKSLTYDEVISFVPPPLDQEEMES

[5] = target: Mitogen-activated protein kinase 14 (Homo sapiens) (UniProt Q16539); settings: at 1 µM
[6] = target: Mitogen-activated protein kinase 11 (Homo sapiens) (UniProt Q15759); settings: at 0.1 µM
Mitogen-activated protein kinase 11 (Homo sapiens), sequence (Q15759 whole entry): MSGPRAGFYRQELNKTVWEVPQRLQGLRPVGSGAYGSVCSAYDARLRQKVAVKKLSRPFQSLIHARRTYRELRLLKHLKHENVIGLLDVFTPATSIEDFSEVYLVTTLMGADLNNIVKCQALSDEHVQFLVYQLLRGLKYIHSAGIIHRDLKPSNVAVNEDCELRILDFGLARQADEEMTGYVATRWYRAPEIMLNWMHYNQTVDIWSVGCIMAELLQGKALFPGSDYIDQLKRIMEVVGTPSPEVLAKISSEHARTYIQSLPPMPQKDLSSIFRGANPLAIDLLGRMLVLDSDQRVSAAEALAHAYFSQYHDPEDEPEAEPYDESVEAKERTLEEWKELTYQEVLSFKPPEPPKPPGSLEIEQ

[7] = target: Mitogen-activated protein kinase 11 (Homo sapiens) (UniProt Q15759); settings: at 1 µM
[8] = target: T1, Mitogen-activated protein kinase 13 (Homo sapiens) (UniProt O15264); settings: at 0.1 µM
T1 sequence (whole entry): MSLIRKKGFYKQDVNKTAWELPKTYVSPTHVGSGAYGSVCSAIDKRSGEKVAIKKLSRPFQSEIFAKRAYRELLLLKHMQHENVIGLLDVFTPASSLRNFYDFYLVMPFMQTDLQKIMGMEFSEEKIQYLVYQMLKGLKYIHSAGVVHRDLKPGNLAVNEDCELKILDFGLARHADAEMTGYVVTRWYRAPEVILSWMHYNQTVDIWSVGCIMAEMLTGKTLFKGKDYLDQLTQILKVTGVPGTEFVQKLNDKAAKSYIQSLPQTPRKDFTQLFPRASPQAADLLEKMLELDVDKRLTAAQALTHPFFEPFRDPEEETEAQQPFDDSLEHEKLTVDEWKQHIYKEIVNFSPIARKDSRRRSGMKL

[9] = target: T1, Mitogen-activated protein kinase 13 (Homo sapiens); settings: at 1 µM
[10] = target: T2, Mitogen-activated protein kinase 12 (Homo sapiens) (UniProt P53778); settings: at 0.1 µM
T2 sequence (whole entry): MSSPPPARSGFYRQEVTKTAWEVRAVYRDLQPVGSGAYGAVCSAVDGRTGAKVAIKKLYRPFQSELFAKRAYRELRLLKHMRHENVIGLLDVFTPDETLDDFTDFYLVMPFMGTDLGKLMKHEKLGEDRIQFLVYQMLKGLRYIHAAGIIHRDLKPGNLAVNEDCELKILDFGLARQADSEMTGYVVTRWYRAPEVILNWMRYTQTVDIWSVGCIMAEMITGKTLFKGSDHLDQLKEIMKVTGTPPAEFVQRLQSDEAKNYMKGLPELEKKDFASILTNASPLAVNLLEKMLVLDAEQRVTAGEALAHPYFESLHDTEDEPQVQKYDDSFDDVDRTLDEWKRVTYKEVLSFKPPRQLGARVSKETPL

[11] = target: T2, Mitogen-activated protein kinase 12 (Homo sapiens); settings: at 1 µM
[12] = target: SRSF protein kinase 1 (Homo sapiens) (UniProt Q96SB4); settings: at 0.1 µM
SRSF protein kinase 1 (Homo sapiens), sequence (Q96SB4 whole entry, canonical isoform): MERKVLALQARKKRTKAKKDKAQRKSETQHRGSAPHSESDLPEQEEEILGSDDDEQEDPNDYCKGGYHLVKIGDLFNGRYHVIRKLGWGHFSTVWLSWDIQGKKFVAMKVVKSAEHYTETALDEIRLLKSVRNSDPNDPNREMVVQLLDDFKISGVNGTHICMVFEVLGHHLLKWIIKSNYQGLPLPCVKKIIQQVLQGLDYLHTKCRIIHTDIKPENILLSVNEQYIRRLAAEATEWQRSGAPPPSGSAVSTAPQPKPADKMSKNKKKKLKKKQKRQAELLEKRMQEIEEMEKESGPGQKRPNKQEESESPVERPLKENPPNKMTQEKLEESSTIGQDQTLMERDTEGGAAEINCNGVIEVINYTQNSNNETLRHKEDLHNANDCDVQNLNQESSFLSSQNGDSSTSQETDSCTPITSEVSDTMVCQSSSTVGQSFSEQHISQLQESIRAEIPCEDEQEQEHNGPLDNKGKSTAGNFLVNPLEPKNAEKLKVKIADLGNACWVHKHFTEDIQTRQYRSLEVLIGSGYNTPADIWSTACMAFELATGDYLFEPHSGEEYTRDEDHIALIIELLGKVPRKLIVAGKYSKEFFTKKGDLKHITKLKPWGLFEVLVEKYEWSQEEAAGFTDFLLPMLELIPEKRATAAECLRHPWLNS

[13] = target: SRSF protein kinase 1 (Homo sapiens) (UniProt Q96SB4); settings: at 1 µM
[14] = target: Phosphatidylinositol 4,5-bisphosphate 3-kinase catalytic subunit alpha isoform (Homo sapiens) (UniProt P42336); settings: at 0.1 µM
Phosphatidylinositol 4,5-bisphosphate 3-kinase catalytic subunit alpha isoform (Homo sapiens), sequence (P42336 whole entry, canonical isoform): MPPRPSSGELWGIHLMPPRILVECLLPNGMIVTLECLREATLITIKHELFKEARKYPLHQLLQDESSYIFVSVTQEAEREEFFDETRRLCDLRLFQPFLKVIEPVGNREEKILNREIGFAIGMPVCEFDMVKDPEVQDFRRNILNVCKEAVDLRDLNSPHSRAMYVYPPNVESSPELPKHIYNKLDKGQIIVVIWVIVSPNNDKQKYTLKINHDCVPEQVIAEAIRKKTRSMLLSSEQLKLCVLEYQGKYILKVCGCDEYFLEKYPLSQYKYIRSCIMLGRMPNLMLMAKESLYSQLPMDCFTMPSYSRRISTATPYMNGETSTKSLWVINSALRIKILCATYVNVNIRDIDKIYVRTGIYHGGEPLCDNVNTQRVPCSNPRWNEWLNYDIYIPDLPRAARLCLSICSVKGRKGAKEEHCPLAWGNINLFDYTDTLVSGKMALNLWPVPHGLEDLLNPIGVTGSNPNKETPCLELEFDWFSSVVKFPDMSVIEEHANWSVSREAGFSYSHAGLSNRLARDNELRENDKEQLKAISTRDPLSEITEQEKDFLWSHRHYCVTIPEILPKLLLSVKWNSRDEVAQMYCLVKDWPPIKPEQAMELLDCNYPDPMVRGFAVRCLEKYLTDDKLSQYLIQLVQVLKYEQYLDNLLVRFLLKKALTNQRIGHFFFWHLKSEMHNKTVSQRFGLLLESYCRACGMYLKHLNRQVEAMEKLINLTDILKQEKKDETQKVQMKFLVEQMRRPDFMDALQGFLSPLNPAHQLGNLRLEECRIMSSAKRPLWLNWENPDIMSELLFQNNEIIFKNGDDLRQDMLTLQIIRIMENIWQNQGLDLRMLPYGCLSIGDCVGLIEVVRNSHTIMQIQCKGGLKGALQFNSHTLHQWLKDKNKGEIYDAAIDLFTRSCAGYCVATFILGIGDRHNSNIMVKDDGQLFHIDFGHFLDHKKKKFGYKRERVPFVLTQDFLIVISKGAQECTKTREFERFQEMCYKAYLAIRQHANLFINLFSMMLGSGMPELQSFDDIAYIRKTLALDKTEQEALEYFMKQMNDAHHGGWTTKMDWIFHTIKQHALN

[15] = target: Phosphatidylinositol 4,5-bisphosphate 3-kinase catalytic subunit alpha isoform (Homo sapiens) (UniProt P42336); settings: at 1 µM
[16] = target: T3, Phosphatidylinositol 4,5-bisphosphate 3-kinase catalytic subunit delta isoform (Homo sapiens) (UniProt O00329); settings: at 0.1 µM
T3 sequence (whole entry): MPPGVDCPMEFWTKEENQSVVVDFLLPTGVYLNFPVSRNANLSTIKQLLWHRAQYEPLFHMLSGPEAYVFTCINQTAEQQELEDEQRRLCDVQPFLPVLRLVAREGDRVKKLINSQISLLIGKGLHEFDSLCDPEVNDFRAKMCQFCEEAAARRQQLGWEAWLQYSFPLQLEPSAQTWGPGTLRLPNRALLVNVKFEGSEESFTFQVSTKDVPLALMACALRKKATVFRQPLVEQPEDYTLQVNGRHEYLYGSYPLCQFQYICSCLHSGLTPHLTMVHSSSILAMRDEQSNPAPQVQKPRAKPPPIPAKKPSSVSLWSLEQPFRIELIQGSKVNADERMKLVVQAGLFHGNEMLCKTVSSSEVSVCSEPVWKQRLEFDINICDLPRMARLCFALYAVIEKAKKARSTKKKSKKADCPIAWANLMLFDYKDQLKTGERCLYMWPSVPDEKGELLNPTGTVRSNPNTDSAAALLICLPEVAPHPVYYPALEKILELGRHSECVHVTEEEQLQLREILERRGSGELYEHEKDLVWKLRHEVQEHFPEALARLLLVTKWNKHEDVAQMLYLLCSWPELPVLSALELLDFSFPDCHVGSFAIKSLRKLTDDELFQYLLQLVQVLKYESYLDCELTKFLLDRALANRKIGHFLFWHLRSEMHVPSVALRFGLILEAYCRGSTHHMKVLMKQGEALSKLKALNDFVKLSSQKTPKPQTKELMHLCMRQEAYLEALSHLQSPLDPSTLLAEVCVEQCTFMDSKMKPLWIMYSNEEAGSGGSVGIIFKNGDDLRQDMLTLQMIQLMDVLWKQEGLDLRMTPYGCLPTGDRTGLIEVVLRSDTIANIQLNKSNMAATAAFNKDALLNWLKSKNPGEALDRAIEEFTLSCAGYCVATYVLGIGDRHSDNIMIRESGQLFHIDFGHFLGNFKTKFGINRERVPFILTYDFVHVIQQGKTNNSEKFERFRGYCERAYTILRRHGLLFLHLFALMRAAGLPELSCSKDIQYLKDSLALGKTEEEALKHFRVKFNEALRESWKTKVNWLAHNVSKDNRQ

[17] = target: T3, Phosphatidylinositol 4,5-bisphosphate 3-kinase catalytic subunit delta isoform (Homo sapiens); settings: at 1 µM
[18] = target: Phosphatidylinositol 4-kinase beta (Homo sapiens) (UniProt Q9UBF8); settings: at 0.1 µM
Phosphatidylinositol 4-kinase beta (Homo sapiens), sequence (Q9UBF8 2-816 limits assumed): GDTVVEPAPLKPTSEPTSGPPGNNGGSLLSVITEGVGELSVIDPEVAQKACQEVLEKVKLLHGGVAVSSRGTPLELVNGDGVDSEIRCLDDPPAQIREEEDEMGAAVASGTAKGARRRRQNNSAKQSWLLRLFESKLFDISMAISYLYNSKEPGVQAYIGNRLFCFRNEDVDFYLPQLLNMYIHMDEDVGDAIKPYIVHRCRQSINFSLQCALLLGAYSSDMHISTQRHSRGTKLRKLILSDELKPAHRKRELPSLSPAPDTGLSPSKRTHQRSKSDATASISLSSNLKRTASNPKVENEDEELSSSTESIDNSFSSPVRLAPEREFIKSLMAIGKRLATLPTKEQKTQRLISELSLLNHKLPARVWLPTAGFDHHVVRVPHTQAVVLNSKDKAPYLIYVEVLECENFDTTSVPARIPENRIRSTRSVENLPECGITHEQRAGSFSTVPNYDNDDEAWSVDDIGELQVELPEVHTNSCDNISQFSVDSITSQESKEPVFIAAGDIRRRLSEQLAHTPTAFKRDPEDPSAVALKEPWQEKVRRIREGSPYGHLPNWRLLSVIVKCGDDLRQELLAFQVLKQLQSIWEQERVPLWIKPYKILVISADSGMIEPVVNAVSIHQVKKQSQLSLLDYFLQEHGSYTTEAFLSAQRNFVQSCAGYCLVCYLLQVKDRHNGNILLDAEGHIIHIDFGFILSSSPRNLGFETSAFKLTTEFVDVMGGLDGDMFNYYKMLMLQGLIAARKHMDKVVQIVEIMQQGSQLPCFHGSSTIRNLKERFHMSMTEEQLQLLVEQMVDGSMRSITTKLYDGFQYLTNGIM

[19] = target: Phosphatidylinositol 4-kinase beta (Homo sapiens) (UniProt Q9UBF8); settings: at 1 µM
[20] = target: Sphingosine kinase 1 (Homo sapiens) (UniProt Q9NYA1); settings: at 0.1 µM;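 also: mean percent inhibition of SPHK1 activity, measured within the GSK PKIS screening panel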
Sphingosine kinase 1 (Homo sapiens), sequence (Q9NYA1 whole entry): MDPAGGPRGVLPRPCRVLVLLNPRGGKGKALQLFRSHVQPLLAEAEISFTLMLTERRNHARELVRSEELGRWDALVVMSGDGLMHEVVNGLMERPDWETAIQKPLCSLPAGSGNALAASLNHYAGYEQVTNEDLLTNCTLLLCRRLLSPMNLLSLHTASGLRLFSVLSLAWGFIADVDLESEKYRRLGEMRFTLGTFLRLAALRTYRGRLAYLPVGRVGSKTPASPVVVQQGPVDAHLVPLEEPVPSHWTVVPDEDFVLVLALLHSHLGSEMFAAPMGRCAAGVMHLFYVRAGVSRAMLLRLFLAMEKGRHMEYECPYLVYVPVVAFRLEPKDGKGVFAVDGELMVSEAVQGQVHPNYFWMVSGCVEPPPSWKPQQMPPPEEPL

SRSF protein kinase 3 (Homo sapiens), sequence (Q9UPE1 whole entry): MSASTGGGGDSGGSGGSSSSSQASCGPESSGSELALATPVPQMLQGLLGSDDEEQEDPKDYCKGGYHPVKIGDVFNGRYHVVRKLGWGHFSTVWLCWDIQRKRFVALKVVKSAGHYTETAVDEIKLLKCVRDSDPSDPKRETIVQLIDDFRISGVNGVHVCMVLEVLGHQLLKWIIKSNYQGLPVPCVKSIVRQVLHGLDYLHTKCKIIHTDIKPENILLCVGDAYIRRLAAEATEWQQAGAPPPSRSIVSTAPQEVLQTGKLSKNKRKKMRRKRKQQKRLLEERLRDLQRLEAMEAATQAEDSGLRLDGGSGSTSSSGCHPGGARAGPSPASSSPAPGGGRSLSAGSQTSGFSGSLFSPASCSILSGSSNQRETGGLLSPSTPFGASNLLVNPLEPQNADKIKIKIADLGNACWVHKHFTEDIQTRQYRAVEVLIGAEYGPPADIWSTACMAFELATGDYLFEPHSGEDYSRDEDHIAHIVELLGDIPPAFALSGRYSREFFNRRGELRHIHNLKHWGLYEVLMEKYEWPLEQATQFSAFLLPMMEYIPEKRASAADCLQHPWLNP
Mitogen-activated protein kinase 3 (Homo sapiens), sequence (P27361 whole entry): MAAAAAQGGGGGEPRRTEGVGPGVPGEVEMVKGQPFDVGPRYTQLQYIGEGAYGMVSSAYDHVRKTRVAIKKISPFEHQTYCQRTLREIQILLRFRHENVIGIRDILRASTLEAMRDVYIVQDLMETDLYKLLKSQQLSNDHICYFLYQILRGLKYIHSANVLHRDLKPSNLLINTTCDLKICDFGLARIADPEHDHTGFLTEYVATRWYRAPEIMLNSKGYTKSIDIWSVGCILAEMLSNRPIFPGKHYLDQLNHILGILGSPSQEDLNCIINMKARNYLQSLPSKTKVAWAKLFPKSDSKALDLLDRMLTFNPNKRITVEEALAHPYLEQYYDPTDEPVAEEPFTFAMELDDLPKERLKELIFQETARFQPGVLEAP

Compound | inhibition [1] [%] | inhibition [2] [%] | inhibition [3] [%] | inhibition [4] [%] | inhibition [5] [%] | inhibition [6] [%] | inhibition [7] [%] | inhibition [8] [%] | inhibition [9] [%] | inhibition [10] [%] | inhibition [11] [%] | inhibition [12] [%] | inhibition [13] [%] | inhibition [14] [%] | inhibition [15] [%] | inhibition [16] [%] | inhibition [17] [%] | inhibition [18] [%] | inhibition [19] [%] | inhibition [20] [%]
NC(=O)c1sc(-n2cnc3cc(C(F)(F)F)ccc32)cc1OCc1ccccc1Br | 0.48 | -3.47 | 0.48 | 1.34 | 4.04 | 4.23 | 4.66 | 0.44 | -0.68 | 1.27 | 1.86 | -1.98 | -4.1 | 0.07 | 0.07 | 0.65 | 1.77 | 0.77 | -3.13 | -0.24
CCn1c(-c2nonc2N)nc2c(C#CC(C)(C)O)nc(O[C@@H](CN)c3ccccc3)cc21 | 0.99 | -2 | -2.07 | 1.44 | 1.33 | -1.84 | 2.96 | 1.2 | 0.11 | 1.29 | 0.23 | -0.59 | -3.25 | -0.44 | 0.33 | 2.44 | 3.42 | 6.5 | 1.86 | -1.08
CCn1c(-c2nonc2N)nc2c(C#CCN)ncc(OCCCN)c21 | -0.18 | -0.3 | 3.44 | 2.31 | -5.03 | -2.25 | 0.63 | 2.51 | -4.32 | -2.6 | -2.79 | 2.33 | 7.14 | -0.54 | -3.54 | -2.56 | -5.7 | 1.34 | -2.08 | 0.33
Cc1cc(-c2ccco2)cc(C)c1/C=C/c1cncc(-c2nn[nH]n2)c1 | 1.84 | -1.41 | -1.53 | 1.46 | 1.43 | 3.14 | 3.31 | 0.77 | -1.04 | 0.9 | 1.3 | -0.96 | -1.7 | -0.22 | 6.64 | 0.16 | -1.23 | -1.26 | 9.03 | 0.73
Fc1ccc(-c2ncn(C3CCNCC3)c2-c2ccnc(Oc3ccccc3)n2)cc1 | 3.04 | -3.7 | -2.18 |  |  |  |  |  |  |  |  | -1.48 | -1.61 | 1.53 | 0.06 | 0.6 | 1.12 | 0.91 | 2.57 | 1.45
NS(=O)(=O)c1ccc(-c2ccc3c(NC(=O)C4CC4)n[nH]c3c2)cc1 | 1.36 | 0.31 | -1.45 | 7.62 | 5.94 | 2.34 | -1.13 | 3.91 | 5.02 | 0.67 | 0.58 | -1.31 | -2.21 | 2.7 | 3.32 | 3.34 | 8.4 | -0.87 | -1.58 | -2.63
NS(=O)(=O)c1ccc(N/C=C2\C(=O)Nc3ccc4ncsc4c32)cc1 | 15.3 | -1.67 | 0.72 | 18.6 | 23.4 | 4.61 | 15 | 4.52 | 4.84 | 2.86 | 5.04 | -3.49 | -2.8 | 4.87 | 7.04 | 2.72 | 12.7 | -2.13 | 1.22 | 0.04
Nc1nonc1-c1nc2cnccc2n1C1CCCCC1 | 2.55 | -1.48 | -1.01 | -0.43 | -3.77 | -1.77 | 0.28 | -3.11 | 1.87 | -0.65 | 0.39 | 1 | -0.52 | -2.06 | -3.54 | -1.65 | 0.74 | 4.2 | -2.26 | 0
COc1cc(C=NNc2ncnc3c2cnn3Cc2ccccc2)ccc1O | -1.19 | -1.86 | -0.84 | -2.19 | -2.5 | -3.2 | -2.27 | -0.79 | -6.14 | -2.53 | -3.29 | 1.24 | 0.29 | -4.02 | -1.81 | 3.47 | 6.81 | -1.09 | 2.84 | 3.3
CCn1c(-c2nonc2N)nc2c(C#CC(C)(C)O)ncc(OC[C@@H]3CCCN3)c21 | 2.32 | -2.22 | -4.41 | 0.34 | 0.75 | 1.96 | 1.41 | 0.68 | -1.56 | 0.36 | 0.35 | -1.57 | -2.53 | -0.15 | 0.24 | 0.06 | 0.22 | 0.05 | 1.54 | -0.8
COc1cccc(COc2cc(-n3cnc4ccccc43)sc2C(N)=O)c1 | 3 | -1.99 | -1.01 | 1.67 | 8.88 | 1.92 | 4.36 | -0.06 | -2.46 | -0.12 | -0.04 | -3.25 | -2.74 | 0.82 | 1.56 | 1.62 | 3.63 | 1.38 | -0.71 | 2.22
CCn1c(-c2nonc2N)nc2c(C#CC(C)(C)O)ncc(OCC3CCNCC3)c21 | 6.52 | -0.11 | 3.41 | -0.04 | 5.69 | 3.7 | 4.04 | 1.99 | 2.26 | 1.19 | 1.7 | -0.7 | 1.81 | 1.65 | 19.5 | -0.08 | -0.9 | 4.18 | -3.56 | 0
COc1cccc(-n2ncc3c(N/N=C/c4ccncc4)ncnc32)c1 | 7.65 | -0.94 | 1.8 | 9.43 | 16.4 | 4.02 | 10.8 | 7.88 | 43.3 | 5.45 | 14.1 | -1.14 | 4.65 | 3.22 | 7.14 | 2.66 | 10 | -3.14 | 1.7 | -0.71
COc1cc2c(cc1Nc1nc(Nc3ccsc3C(N)=O)c3cc[nH]c3n1)N(C(=O)CN(C)C)CCC2 | 1.75 | -1.49 | -0.38 |  |  | 2.67 | 6.9 | 1.18 | 0.18 | 2.28 | 3.18 | -1.65 | -0.66 | -0.16 | -1 | 0.01 | -0.22 | -1.18 | -3.17 | 1.85
